# Assay outcomes as filed in PubChem.
# This is a sample that favours compounds with a hit; in the whole collection about 4.6% have one here.
# SKKanGAS inh: inhibitors of SKKanGAS S. pyogenes growth in kanamycin (SK-promoter or general growth effect); BacTiter-Glo, 6 h; actives 1.3% (n = 300,000); inhibition, % at 7.5 µM;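 active = mean replicate score, as percent of positive control median, at least 50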;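 note: strain carries kanamycin resistance gene driven by streptokinase promoter and grows in 40 µg/ml kanamycin; loss of luminescence reflects streptokinase promoter inhibition or plain growth inhibition; 0% = median of DMSO wells and 100% = positive control at its reference dose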
# tim10-1 inh: inhibits growth of tim10-1 mutant yeast. S. cerevisiae tim10-1 ts strain growth, BacTiter-Glo, 24 h. inhibition, % at 20 µM. actives 2.2% (n = 330,000). AID 463190;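 active = inhibition of at least 40%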;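 note: mutant grown at 25 °C; 0% = DMSO wells with yeast and 100% = wells holding no yeast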
# TIM10 inh: growth inhibitors of TIM10 yeast strain; inhibition, % at 10 µM; S. cerevisiae TIM10 strain growth, BacTiter-Glo luminescence, 24 h; AID 463195; actives 1.4% (n = 330,000);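 active = inhibition of 40% or more at the single tested concentration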;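 note: wild-type TIM10 isogenic control strain grown at permissive 25 °C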
# PfHsp90 set2: growth inhibition of yeast expressing Plasmodium Hsp90 | AID 504621 | S. cerevisiae expressing PfHsp90, BacTiter-Glo ATP, 48 h; yeast lacking PDR1 and PDR3 efflux regulators | actives 0.32% (n = 310,000) | inhibition, % at 9.4 µM;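 active = every replicate shows inhibition above about 80%, whatever the replicate mean, limit read from the data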;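 note: 0% = DMSO neutral controls and 100% = 20 µM radicicol positive controls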
# V-ATPase pHluor: yeast V-ATPase proton transport regulation by pHLuorin; S. cerevisiae, pHLuorin cytosolic pH fluorescence; response, % at 10 µM; actives 0.37% (n = 350,000); AID 504577; in the data active = response mostly above about 7.3%, no sharp cut-off; inactive = mostly below about 5.4%; note: actives read high
# tim23-1 inh: inhibits growth of tim23-1 mutant yeast | actives 1.3% (n = 330,000) | S. cerevisiae tim23-1 growth, BacTiter-Glo luminescence, 24 h | inhibition, % at 20 µM;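 active = growth inhibition of the mutant yeast at or above 50%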;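 note: temperature-sensitive mutant grown at 25 °C; plate controls were DMSO-treated mutant yeast for no effect and medium wells lacking yeast for full effect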
# TIM10 conf: TIM10 yeast growth inhibition, confirmed | inhibition, % at 10 µM | actives 63% (n = 4,600) | S. cerevisiae tim10 strain growth, BacTiter-Glo luminescence, 24 h | shares compounds with TIM10 inh;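 active = inhibition of yeast growth at or above a set limit in either of two replicates at 10 µM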;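 note: this counterscreen used the strain with wild-type TIM10; 0% = yeast with DMSO and 100% = medium wells lacking yeast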
# An asterisk follows results filed as active; nt = no result given.
SMILES,SKKanGAS inh,tim10-1 inh,TIM10 inh,PfHsp90 set2,V-ATPase pHluor,tim23-1 inh,TIM10 conf
COc1ccc2cc3cc(C(=O)NCCc4ccc(OC)c(OC)c4)oc3nc2c1,14,0,55*,-5,1,28,-3
COc1ccc(NCc2nc3ccccc3n2C)cc1,2,-12,-8,-30,3,5,nt
C=CCc1c(C)nc(-c2ccccc2)nc1N/N=C/c1ccncc1,-2,-15,-19,-31,1,9,nt
COc1ccccc1NC(=S)N/N=C1\CC(C)(C)Oc2ccc(O)cc21,23,9,19,-4,1,6,nt
O=C(COC(=O)c1ccc([N+](=O)[O-])s1)Nc1ccccc1,4,17,46*,10,5,40,-7
COc1ccc(CN(C(=O)CCC(=O)Nc2cc(C)on2)C(C(=O)NC(C)(C)C)c2cccc(OC)c2OC)cc1 (stereo not drawn),-3,23,-9,-2,1,14,nt
Cc1cccc(C)c1NC(=O)C1CCCN1C(=O)NCc1ccccc1 (stereo not drawn),2,-4,4,-13,2,4,nt
CCC(C)NC(=O)c1cc2cc3ccc(OC)cc3nc2s1 (stereo not drawn),-4,27,46*,14,4,37,25
O=C1OC(c2ccccc2)(c2ccc3cc(O)ccc3c2)c2ccccc21 (stereo not drawn),nt,nt,nt,113*,1,nt,nt
Fc1cccc(/C=N/n2c(C3CCCCC3)n[nH]c2=S)c1,5,26,44*,-21,-1,26,37*
Fc1cccc(Cn2cc(C(=S)N3CCCCC3)c3ccccc32)c1,11,38,48*,-27,-1,36,30
Cc1ccc(NC(=O)CN(C)CC(=O)Nc2sc3c(c2C(N)=O)CCC3)cc1,9,-1,9,-18,-2,6,nt
Cc1ccc(OCC(=O)O/N=C(\N)c2ccncc2)c(C)c1,-3,-10,-7,26,3,8,nt
CCOc1ccccc1NC(=O)NCCCCc1ccccc1,8,-3,10,-1,-2,10,nt
CC(=O)c1ccc(NC(=O)/C(=C\c2cccs2)NC(=O)c2ccco2)cc1,-1,8,-3,9,-2,-10,nt
CC(C)CNC(=O)CSc1ccc(S(=O)(=O)N2CCN(C)CC2)cn1,nt,-6,-13,9,2,0,nt
CCOC(=O)CNc1nc(Cl)c(C#N)s1,-4,11,-4,17,0,9,nt
CN1CCOCCOc2ccccc2OCCOCC1,0,2,58*,-5,4,12,-2
Cc1ccc2nc(C)cc(C(=O)N3CCCC(CO)(Cc4ccccc4C)C3)c2c1 (stereo not drawn),-6,30,13,14,-3,18,nt
Cn1c(C(=O)OCC(=O)NCc2ccc(F)cc2)cc2occc21,24,14,7,nt,1,17,nt
COc1ccc(C(=O)N/C(=C/c2ccc(Cl)cc2)C(=O)NCc2ccncc2)cc1,0,-9,96*,-3,-1,-9,4
CC(C)CC(=O)NC(=S)Nc1cccc(NC(=O)c2ccccc2Cl)c1,0,22,45*,12,1,34,34*
Cn1cccc1C(=O)NC(=O)COC(=O)c1ccc(S(C)(=O)=O)cc1,nt,1,-3,-31,2,10,nt
COc1ccc(N2CCN(C(=O)c3ccc(Oc4ccc(C(F)(F)F)cn4)cc3)CC2)cc1,1,24,44*,4,2,26,41*
Cc1ccc(/C=N/n2c(-c3cccc(Cl)c3)n[nH]c2=S)o1,2,35,42*,nt,0,44,26
SMILES,SKKanGAS inh,tim10-1 inh,TIM10 inh,PfHsp90 set2,V-ATPase pHluor,tim23-1 inh,TIM10 conf
COc1ccc(NC(=O)C2CC(=O)N/C(=N/N=C/c3ccccc3)S2)cc1 (stereo not drawn),-2,1,10,5,1,10,nt
Cc1ccccc1N1CCN(C2CCCN(C(=O)CCn3cnnn3)C2)CC1 (stereo not drawn),1,5,6,-4,7,-4,nt
O=C(Nc1ccc2c(c1)nc1n2CCSC1)c1ccco1,-4,31,60*,nt,-1,47,53*
Cc1onc(-c2c(Cl)cccc2Cl)c1C(=O)N1CCN(c2ccccc2)CC1,2,20,42*,12,-2,19,-1
Cc1[nH]n(-c2ccccc2)c(=O)c1Sc1ccc(Cl)cc1,-1,13,19,-8,2,21,nt
COc1ccc(N2CCN(C(=O)CSc3ncnc4scc(-c5ccc(C)cc5)c34)CC2)cc1,30,20,43*,nt,-3,23,10
Nc1nccnc1C(=O)OCC(=O)C12CC3CC(CC(C3)C1)C2,-6,-4,2,7,4,4,nt
Cc1cccc(CNc2ncnc3ccc(-c4ccccc4Cl)cc23)c1,nt,12,0,-7,3,22,nt
CC(C)c1ccccc1OCC(O)CN1CCN(S(=O)(=O)c2ccc([N+](=O)[O-])cc2)CC1 (stereo not drawn),10,35,40*,-6,2,39,52*
O=C(CSCc1ccc(Cl)cc1)Nc1ccc(S(=O)(=O)N2CCOCC2)cc1,-24,13,43*,12,1,24,-7
Cc1cccc(NC(=S)N/N=C/c2cccn2Cc2ccc(F)cc2)c1,11,35,53*,10,0,19,49*
O=C(Cn1nc2ccccc2n1)N/N=C/c1cc(Cl)cc([N+](=O)[O-])c1O,nt,nt,nt,-8,0,nt,nt
O=C(/C=C/c1cccc(F)c1)Nc1ccc(S(=O)(=O)N2CCOCC2)cc1,nt,11,68*,-6,-2,24,45*
CCc1ccc(/C=C2\SC(N3CCCC3)=NC2=O)cc1,8,21,44*,-18,-2,38,41*
CCCCC[C@@H]1C=C(C(=O)O)[C@H](c2ccc(OC)c(OC)c2)N1S(=O)(=O)c1ccc(C)cc1,nt,6,97*,-4,-1,-9,11
CN(C)S(=O)(=O)c1cccc(NC(=S)NC(=O)C2CCCCC2)c1,-7,24,41*,34,4,43,35*
CN(Cc1cccc(Cl)c1Cl)C(=O)CCNC(=O)c1ccco1,nt,11,2,-8,4,17,nt
CCN(Cc1ccccc1)c1ccc(/C=N/NC(=S)NC(C)C)cc1,-7,36,43*,-22,2,29,45*
COc1cc2c(cc1NC(=O)CN(C)Cc1nc3ccccc3c(=O)[nH]1)oc1ccccc12,20,27,42*,nt,-2,27,-25
COc1cc(OC)cc(C(=O)NCC(=O)Nc2ccc(OC)c(Cl)c2)c1,-5,-44,-27,-15,0,-2,nt
C=C(C)c1cccc(C(C)(C)NC(=O)Nc2ccc(OC)cc2)c1,4,8,2,nt,-2,7,nt
CCN1C(=O)C(CC(=O)Nc2ccc(OC)cc2)N(CCc2ccc(F)cc2)C1=S (stereo not drawn),12,38,42*,12,6,42,26
